# Results filed as inconclusive are left out. Where a call stands in place of a potency, no number is given. A number with no mark means an inactive call. Activity calls are given as the source filed them. The call rests on the fitted dose curve; in most records, active means well fitted cell-killing curve with a large enough effect in the repeat runs; inconclusive means weak or mixed curves, or effect the other way; inactive means no such curve, though single readings can be large or run the other way.
# Experiment: qHTS assay to identify small molecule antagonists of the progesterone receptor (PR) signaling pathway - cell viability counter screen (AID 1346798); further: nearly all actives have a fitted effect of over 50% in size
# Conditions: PR-UAS-bla HEK293T viability, CellTiter-Glo luminescence, 16 h; series mostly up to 92.4 µM
# Text: National Center for Advancing Translational Sciences [NCATS]
# NIH Chemical Genomics Center [NCGC]
# U.S. Environmental Protection Agency [EPA]
# National Institutes of Environmental Health Sciences [NIEHS]
# National Toxicology Program [NTP]
# U.S. Food and Drug Administration [FDA]
# Progesterone receptor (PR), a nuclear hormone receptor, plays an important role in development, metabolic homeostasis and reproduction. It is activated by the steroid hormone progesterone. Endocrine disrupting chemicals (EDCs) and their interactions with steroid hormone receptors like PR causes disruption of normal endocrine function. To identify the compounds that inhibit PR signaling, a PR-UAS-bla GripTite cell line i.e. PR-UAS-bla HEK293T (Invitrogen, Carlsbad, CA, USA) containing a beta-lactamase reporter gene under the control of an UAS response element was used to screen Tox21 10K compound library. The cytotoxicity of the Tox21 compound library against the PR-bla cell line was tested in parallel by measuring the cell viability using CellTiter-Glo assay in the same wells.
# Tox21 Assay Protocol Summary:
# PR-UAS-bla HEK293T cells were dispensed at 3,000 cells/4 uL of assay medium containing 2% charcoal stripped FBS per well into black wall/clear-bottom 1536-well plates using a Multidrop Combi (ThermoFisher Scientific, Waltham, MA) dispenser. After the assay plates were incubated at a 37C and 5% CO2 for 4 hr, 23 nL of compounds dissolved in DMSO, positive controls or DMSO only was transferred to the assay plate by a Pintool station (Kalypsys, San Diego, CA), followed by addition of 1 uL of R5020 in assay medium using a Flying Reagent Dispenser (FRD, Aurora Discovery, San Diego, CA). The plates were incubated at 37C and 5% CO2 for 16 hr. Then 1 uL of LiveBLAzer B/G FRET substrate was added using a Flying Reagent Dispenser, the plates were incubated at room temperature for 2 hours, and fluorescence intensity was measured by an Envision plate reader (PerkinElmer, Shelton, CT). For cell viability readout that measures cytotoxicity, 4 uL/well of CellTiter-Glo reagent was added into the assay plates using a FRD. After 30 min incubation at room temperature, the luminescence intensity in the plates was measured using a ViewLux (PerkinElmer) plate reader.
Structure (SMILES),Potency,"activity change, negative = cytotoxicity"
Nc1ccc2cc(S(=O)(=O)O)cc(O)c2c1,inactive,–
CC1(CO)CN(c2ccccc2)NC1=O (stereo not given),inactive,–
COC(=O)CCc1ccc(OCC(O)CNC(C)C)cc1 (stereo not given),inactive,–
N[C@@H](CCC(=O)Nc1ccc([N+](=O)[O-])cc1)C(=O)O,inactive,–
O=S(=O)(O)c1ccc2cc(O)c(S(=O)(=O)O)cc2c1,inactive,–
OC[C@H](Cc1cccc(O)c1)[C@H](CO)Cc1cccc(O)c1,inactive,–
COc1ccc(-c2cc(=O)c3c(O)cc(O[C@@H]4O[C@H](CO[C@@H]5O[C@@H](C)[C@H](O)[C@@H](O)[C@H]5O)[C@@H](O)[C@H](O)[C@H]4O)cc3o2)cc1O,inactive,–
CC(=O)c1sc(C)nc1C,inactive,–
O=C1c2ccccc2C(=O)C1c1ccccc1,inactive,–
O=C1CC(c2ccc(Cl)cc2)CC(=O)N1,inactive,–
O=C1O[C@@H]2[C@@H](O)[C@H](O)O[C@@H]2[C@H]1O,inactive,–
CC(C)CCCCOC(=O)c1ccccc1C(=O)OCCCCC(C)C,inactive,–
OCCN(CCO)c1cccc(Cl)c1,inactive,–
O=C(O)C(=O)Cc1ccccc1,inactive,–
CC(C)(C)NC(N)=O,inactive,–
CCO[Si](CCCS)(OCC)OCC,inactive,–
O=C1CCCC(=O)O1,inactive,–
CCCCC(CC)COCCO (stereo not given),inactive,–
CC(C)=CCOC(=O)c1ccccc1,inactive,–
CC(S)C(=O)NCC(=O)O (stereo not given),inactive,–

Structure (SMILES),Potency,"activity change, negative = cytotoxicity"
O=C(OCC(COC(=O)c1cccnc1)(COC(=O)c1cccnc1)COC(=O)c1cccnc1)c1cccnc1,inactive,–
OCCC(F)(F)C(F)(F)C(F)(F)C(F)(F)C(F)(F)C(F)(F)C(F)(F)C(F)(F)F,inactive,–
CCOc1cc([N+](=O)[O-])c(OCC)cc1N1CCOCC1,inactive,–
CCOc1cc(NC(C)=O)ccc1C(=O)OC,inactive,–
NC(CO)C(=O)NNCc1ccc(O)c(O)c1O (stereo not given),inactive,–
C=C(C)C(=O)OCCN(CC)CC,inactive,–
CC(CC=O)CCCC(C)(C)O (stereo not given),inactive,–
CC(C)CC(=O)O,inactive,–
COc1ccc(Br)c(C)c1,inactive,–
N[C@@H](CCC(=O)N[C@@H](CS)C(=O)NCC(=O)O)C(=O)O,–,2.33% [at 18.9 µM]
CCCCNC1CC(C)(C)NC(C)(C)C1,inactive,–
CN(CCOc1ccc(NS(C)(=O)=O)cc1)CCc1ccc(NS(C)(=O)=O)cc1,inactive,–
CC(CO)c1ccccc1 (stereo not given),inactive,–
CCCCNc1ccc(C(=O)OCCN(C)C)cc1,inactive,–
BrCc1cccc(Oc2ccccc2)c1,inactive,–
CC(=O)CCCCn1c(=O)c2c(ncn2C)n(C)c1=O,inactive,–
NS(=O)(=O)c1cc2c(cc1Cl)CN(C1CCCCC1)C2=O,inactive,–
COc1cc(NS(=O)(=O)c2ccc(N)cc2)nc(OC)n1,inactive,–
CC(=O)/C=C/C1C(C)=CCC(C)C1(C)C (stereo not given),inactive,–
NNc1nnc(NN)c2ccccc12,inactive,–
